According to PubChem BioAssay (EPA / NIEHS):
The source made the active and inactive calls. How the source made its calls: active means hit-call score of the fitted dose curve at least 0.9, where 1 is the maximum; inactive means score below 0.9.

Assay: BSK_LPS_PGE2: BioMAP Diversity Plus: LPS Assay for Prostaglandin E2 (PGE2) Biomarker Activity (AID 2283082)
Conditions: primary human HUVEC with PBMC; actives raise or lower the signal
Method in brief: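 HUVEC plus human PBMC co-culture stimulated with LPS; secreted PGE2 quantified by ELISA 24 h after chemical dosing. Activity fitted bidirectionally against DMSO baseline; parallel SRB staining (0.1% SRB after 10% TCA fixation, 560 nm) flags overt cytotoxicity.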

Row | Compound | outcome | AC50
1 | c1ccc2occc2c1 | inactive | –
2 | C#CC(O)C(CC)CCCC (stereo not given) | inactive | –
3 | NC=O | inactive | –
4 | COC(=O)CCC(=O)OC | inactive | –
5 | CCC(C)N(C)C(=O)c1cc2ccccc2c(-c2ccccc2Cl)n1 (stereo not given) | inactive | –
6 | CCN(CC)CCOc1ccc(C(=C(Cl)c2ccccc2)c2ccccc2)cc1 | – | 8.26 µM (active)
7 | O=Cc1ccccc1C=O | inactive | –
8 | CCCC[C@H]1CN(CC2CCOCC2)C(=O)OC12CCN(C1(C)CCN(C(=O)c3c(C)ncnc3C)CC1)CC2 | inactive | –
9 | CCCCCCC(CCCCCCCCCCC(=O)OCC(COC(C)=O)OC(C)=O)OC(C)=O (stereo not given) | inactive | –
10 | O=C1c2c(O)cccc2Cc2cccc(O)c21 | inactive | –
11 | CC(C)(O)c1ccc(CNC(=O)c2cccnc2Oc2ccc(F)cc2)cc1 | inactive | –
12 | Cn1cnc2c1c(=O)[nH]c(=O)n2C | inactive | –
13 | Oc1ccccc1O | – | 14.4 µM (active)
14 | CCCCCCCCCC[N+](C)(C)[O-] | inactive | –
15 | O=C(N[C@@H](c1ccccc1)[C@@H]1CCCCN1)c1cccc(C(F)(F)F)c1Cl | – | 4.91 µM (active)
16 | O=C1OC(c2ccc(O)cc2)(c2ccc(O)cc2)c2ccccc21 | inactive | –
17 | CC1=C(C)S(=O)(=O)CCS1(=O)=O | inactive | –
18 | O=C(Oc1ccccc1)c1cccc(C(=O)Oc2ccccc2)c1 | inactive | –
19 | CC(C)c1cccc(C(C)C)c1NC(=O)NS(=O)(=O)c1cc(C(C)(C)O)co1 | – | 1.04 µM (active)
20 | Cc1ccc(-c2cc(C(F)(F)F)nn2-c2ccc(S(N)(=O)=O)cc2)cc1 | – | 0.288 µM (active)
21 | OCC(CO)n1cnc(-c2ccc(F)cc2)c1-c1ccnc(Oc2ccccc2)n1 | – | 0.356 µM (active)
22 | C=CCCCCCCCCCCCC | inactive | –
23 | O=C(O)c1cccnc1 | inactive | –
24 | Cc1occc(=O)c1O | inactive | –
25 | CC(=O)O | inactive | –
26 | CCCCC(CC)COC(=O)CCCCCCCC(=O)OCC(CC)CCCC (stereo not given) | inactive | –
27 | COc1ccc(OC(F)(F)F)cc1CN[C@H]1CCCN[C@H]1c1ccccc1 | inactive | –
28 | CSc1ccc(Oc2ccc(S(N)(=O)=O)cc2CN(C)C)cc1C | inactive | –
29 | O=NO | inactive | –
30 | C=CCc1ccc(OC)c(OC)c1 | inactive | –
